Experimental findings from PubChem BioAssay (NCATS) are described below.

Active and inactive are the calls of the source. Where a call stands in place of a potency, no number is given. Calls follow the shape of the dose curve; as a rule, active = well fitted inhibition curve with a large enough effect; inconclusive = small, poorly fitted or top-dose-only effect; inactive = flat fitted curve, though single readings scatter.

In the assay the test system is Nanoluciferase (engineered Oplophorus gracilirostris luciferase). The assay is described as follows: Primary Nanoluciferase (NLuc) qHTS assay for identification of artifact compounds. (AID 1845222).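 Also: NLuc secreted into diluted conditioned medium of S16 cells.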 The conditions noted are these: NLuc-conditioned medium, Nano-Glo luminescence, 5 min; series mostly up to 54.1 µM. An outline of the steps: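 Using secreted nanoluciferase in S16 culture medium (0.22 um filtered, 1:55 dilution), compounds were preincubated 15 min at RT. Signal was generated with Nano-Glo reagent (1:100) over 5 min.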
Background: qHTS replaces the single test concentration by a dilution series.
In the case of `C/C=C/C=C/[C@@H]1O[C@](O)([C@H](CC)C(=O)NC/C=C/C=C(\C)[C@@H](OC)[C@@H](C)[C@@H]2O[C@H](/C=C/C=C/C=C(\C)C(=O)c3c(O)ccn(C)c3=O)[C@H](O)[C@@H]2O)[C@H](O)[C@H](O)C1(C)C`, the activity, negative = inhibition was -0.199% [at 11.6 µM] (inactive).
For H-DPPDPDRFYGMM-NH2, the Potency result is “inactive”.
For the molecule `O=C(O)CC1CCC(c2ccc(NC(=O)c3nnc(Nc4ccc(F)c(F)c4)o3)cc2)CC1` (stereo not given), the Potency entry is “inactive”.
Still for that read-out and setting: in the case of `COC(=O)C(CC1(O)c2ccccc2N2C(=O)C(C)(C)N(O)C21)n1cnc2ccccc2c1=O` (stereo not given) it was “inactive”; in that of `CCC12CCCN3CCc4c(n(c5ccccc45)C(O)C1)C32` (stereo not given), “inactive”; in that of `CC(C)=CCC/C(C)=C/CO[C@@H]1O[C@H](CO[C@@H]2OC[C@](O)(CO)[C@H]2O)[C@@H](O)[C@H](O)[C@H]1O`, “inactive”.
As for `CC1CC=C2C1CC1(O)C(=O)CC2(C)C1(C)CO` (stereo not given), the Potency result was “inactive”.
Still for that read-out and setting: for `C/C(=C\CO)CC/C=C(\C)C(=O)O[C@@H]1O[C@H](CO)[C@@H](O)[C@H](O)[C@H]1O` the value was “inactive”; for `Cc1onc(-c2c(Cl)cccc2Cl)c1CC(=O)NCc1ccc(OCC(F)(F)F)nc1`, “inactive”; for `COC(=O)[C@H](Cc1ccc([N+](=O)[O-])cc1)NC(=O)c1cccc2ccccc12`, “inactive”.
The same measure, in the same setting: for `CC(=O)O[C@H]1C[C@@]2(C)[C@@H](CC[C@H]3[C@@]4(C)C=CC(=O)[C@@H](C)[C@@H]4[C@H](OC(C)=O)C(=O)[C@@]32C)/C1=C(\CCC=C(C)C)C(=O)O` the value was “inactive”; for `COC(=O)C1=CO[C@@H](O[C@@H]2O[C@H](CO)[C@@H](O)[C@H](O)[C@H]2O)[C@@H]2[C@@H](C)[C@@H](OC(=O)/C=C/c3ccccc3)[C@@H](O)[C@H]12`, “inactive”.
Consider `COC(=O)C1(C)CCCC2(C)c3ccc(C(C)C)cc3C(O)C(O)C12` (stereo not given), for which the Potency result is “inactive”.
Same read-out and setting: for `CCOC(=O)C(CCc1ccccc1)NC1CCCN2CCCC(C(=O)O)N2C1=O` (stereo not given) the value was “inactive”; for `COCc1c(O)c(C(=O)O)c(C)c2c1OC(=O)c1c(C)cc(O)c(CO)c1O2`, “inactive”; for `C/C=C(\C)C(=O)OCC1OC(OCC2OC(OC3(CO)OC(CO)C(O)C3O)C(O)C(O)C2O)C(O)C(O)C1O` (stereo not given), “inactive”.
The same measure, in the same setting: for `O=C(/C=C/c1ccc(O)cc1)OC[C@@]1(O)C=C[C@@H]2C(C(=O)O)=CO[C@@H](O[C@@H]3O[C@H](CO)[C@@H](O)[C@H](O)[C@H]3O)[C@@H]21` the value was “inactive”.
On the same count and under the same terms, in the case of `CC1(C)C[C@H]2C=C(C=O)[C@]3(C(=O)O)C[C@]3(C)[C@H]2C1` it was “inactive”; in that of `C[C@@H]1O[C@@H](O[C@H]2[C@@H]3C=CO[C@@H](O[C@@H]4O[C@H](CO)[C@@H](O)[C@H](O)[C@H]4O)[C@@H]3[C@@]3(CO)O[C@@H]23)[C@H](O)[C@H](OC(=O)/C=C/c2ccc(O)cc2)[C@H]1OC(=O)/C=C/c1ccc(O)cc1`, “inactive”.
Turning to `C=C1CC[C@@]2(OC1)O[C@H]1CC3[C@@H]4CC=C5C[C@H](O[C@H]6OC[C@@H](O)C(O)[C@@H]6O[C@@H]6O[C@@H](C)[C@H](O)[C@@H](O[C@@H]7O[C@H](CO)[C@@H](O)[C@H](O)[C@H]7O)[C@H]6O)C[C@@H](O)[C@]5(C)C4CC[C@]3(C)[C@H]1[C@@H]2C` (stereo not given in full), the activity, negative = inhibition was -1.92% [at 11.6 µM] (inactive).
`COC(=O)/C=C/c1ccc(O[C@@H]2O[C@H](CO)[C@@H](O)[C@H](O)[C@H]2O)cc1`: the Potency result was “inactive”.
Still for that read-out and setting: in the case of `C=C1C2(C)CC3C4(C)C=CC(=O)OC(C)(C)C4CCC3(C)C1(C(=O)OC)C(=O)C(C)(O)C2=O` (stereo not given) it was “inactive”.
On the same count and under the same terms, in the case of `COC(=O)[C@]1(Cc2ccc(O)c(CC=C(C)C)c2)OC(=O)C(O)=C1c1ccc(O)cc1` it was “inactive”.
Still for that read-out and setting: for `C=C(C)C1Cc2c(ccc3c2OCC(c2ccc(O)cc2O)C3)O1` (stereo not given) the value was “inactive”; for `CC1(C)C[C@H](O)C[C@@]2(C)[C@H]1[C@H](O)C=C1COC(=O)[C@@]12O`, “inactive”; for `CC(O)C(O)/C=C/C=C/C(=O)O[C@@H]1C=C(C(=O)O)[C@](O)(CO)[C@@]2(C)CCCC(C)(C)[C@H]12` (stereo not given in full), “inactive”.
Turning to `COc1cccc(C(=O)NCCNc2nc3cc(C)cc(C)c3cc2C#N)c1`, the Potency entry is “inactive”.
On the same count and under the same terms, for `CC1=CC(=O)CC(C)(C)[C@@]1(O)/C=C/C(C)O[C@@H]1O[C@H](CO)[C@@H](O)[C@H](O)[C@H]1O` (stereo not given in full) the value was “inactive”; for `C=C1C(O)C(O)C2(CC3C(C)=CCC4C(C)(C(=O)O)CCCC34C)OC2C1O` (stereo not given), “inactive”.
On to `Cc1cc(C(=O)N2Cc3cnn(C)c3Nc3ccccc32)ccc1CNC(=O)N1CCN(Cc2cc(O)cc(O)c2)CC1`, for which the Potency result was “inactive”.
On to `O=C(COCC(=O)N1CCN(C(c2ccccc2)c2ccccc2)CC1)Nc1ccc(Cl)cc1C(=O)O`, for which the Potency result was “inactive”.
Consider `CC1(C)CC[C@]2(C(=O)O[C@@H]3O[C@H](CO[C@@H]4O[C@H](CO)[C@@H](O)[C@H](O)[C@H]4O)[C@@H](O)[C@H](O[C@@H]4O[C@H](CO)[C@@H](O)[C@H](O)[C@H]4O)[C@H]3O)CC[C@]3(C)C(=CCC4[C@@]5(C)CC[C@H](O[C@@H]6OC[C@@H](O)[C@H](O)[C@H]6O)[C@@](C)(C(=O)O)C5CC[C@]43C)[C@@H]2C1` (stereo not given in full), for which the activity, negative = inhibition is 1.63% [at 11.6 µM] (inactive).
`COc1cc(C(=O)OCC2=CCC3C(C(=O)O)=COC(O[C@@H]4O[C@H](CO)[C@@H](O)[C@H](O)[C@H]4O)C23)ccc1O` (stereo not given in full): the Potency entry was “inactive”.
Still for that read-out and setting: for `COC(=O)C1=COC(OC2OC(CO)C(O)C(O)C2O)C2C(C)C(OC(=O)/C=C/c3ccc(O)cc3)C(O)C12` (stereo not given) the value was “inactive”; for `C/C=C/C=C/C=C/C(=O)O[C@@H]1C=C(CO)[C@](O)(CO)[C@@]2(C)CCCC(C)(C)[C@H]12`, “inactive”; for `COc1cn(-c2ccc(-n3cccn3)cc2F)nc(-c2ccnn2-c2ccccc2)c1=O`, “inactive”.
Still for that read-out and setting: in the case of `O=C(O)Cc1cn([C@@H]2OC[C@@H](O[C@@H]3O[C@H](CO)[C@@H](O)[C@H](O)[C@H]3O)[C@H](O)[C@H]2O[C@@H]2O[C@H](CO)[C@@H](O)[C@H](O)[C@H]2O)c2ccccc12` it was “inactive”; in that of `O=c1[nH]ccc2nc(-c3ccc(CN4CCC(c5nc(-c6ccccn6)n[nH]5)CC4)cc3)c(-c3ccccc3)cc12`, “inactive”.
On to `NC[C@@H]1O[C@@H](O[C@@H]2[C@@H](O[C@@H]3O[C@H](CO)[C@@H](O)[C@H]3O)[C@H](O)[C@@H](N)C[C@H]2N)[C@@H](N)[C@H](O)[C@H]1O`, for which the activity, negative = inhibition was 0% [at 11.6 µM] (inactive).
For `O=C(OC[C@H]1O[C@@H](Oc2ccccc2COC(=O)C2(O)C=CCCC2O)[C@H](O)[C@@H](O)[C@@H]1O)c1ccccc1` (stereo not given in full), the Potency result was “inactive”.
